# Reference: publication PMC5540273 (PLoS ONE, 2017)
# How the values were obtained:
# Details in all cases: concentration: 1 μM, replicates: in singlicate; n = 1
# PRKCH = tested on: PRKCH
# PRKCI = tested on: PRKCI
# PRKCQ = tested on: PRKCQ
# PRKD1 = tested on: PRKD1
# PRKD2 = tested on: PRKD2
# PRKD3 = tested on: PRKD3
# PRKG1 = tested on: PRKG1
# PRKG2 = tested on: PRKG2
# PRKR = tested on: T1, PRKR
# T1 construct: gene EIF2AK2
# PRKX = tested on: PRKX
# PRP4 = tested on: PRP4
# PYK2 = tested on: T2, PYK2
# T2 construct: gene PTK2B
# QSK = tested on: QSK
# RAF1 = tested on: RAF1
# RET = tested on: RET
# RIOK1 = tested on: RIOK1
# RIOK2 = tested on: RIOK2
# RIOK3 = tested on: RIOK3
# RIPK1 = tested on: RIPK1
# RIPK2 = tested on: RIPK2
# 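Note: KINOMEscan kinase panel screen.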
Compound,%Inh (PRKCH) [%],%Inh (PRKCI) [%],%Inh (PRKCQ) [%],%Inh (PRKD1) [%],%Inh (PRKD2) [%],%Inh (PRKD3) [%],%Inh (PRKG1) [%],%Inh (PRKG2) [%],%Inh (PRKR) [%],%Inh (PRKX) [%],%Inh (PRP4) [%],%Inh (PYK2) [%],%Inh (QSK) [%],%Inh (RAF1) [%],%Inh (RET) [%],%Inh (RIOK1) [%],%Inh (RIOK2) [%],%Inh (RIOK3) [%],%Inh (RIPK1) [%],%Inh (RIPK2) [%]
Cc1cccc2c(-c3ccncn3)c(-c3ccc(F)cc3)nn12 [GW515532],33,26,9,3,0,32,8,0,0,5,10,0,0,0,0,34,0,5,1,11
CN1c2ccc(-c3ccc(C(N)=O)cc3)cc2-c2[nH]ncc2S1(=O)=O,0,4,5,17,80,0,0,2,6,0,12,0,14,11,1,33,0,29,0,0
COC(=O)C(Cc1ccccc1)NC(=O)NC1CCN(c2ccnc(Nc3ccc(F)cc3)n2)C1 (centres unmarked) [GSK1379714],10,22,0,0,0,100,0,8,6,0,33,28,0,13,21,24,0,34,18,3
Cc1ccc(NC(=O)c2ccc(Cl)cc2)cc1-c1ccc(C(=O)Nc2ccncc2)cc1 [GSK1398467],5,5,0,0,0,9,0,0,4,23,46,18,0,35,0,32,0,8,0,12
CNc1cc(-c2ccc3c(N)n[nH]c3c2)nc(N)n1 [GSK2224810],0,27,0,0,6,6,0,85,18,57,0,0,0,0,35,84,12,72,3,9
O=C1NC(=O)C(c2ccc(Cl)cc2)=C1Nc1ccc(O)cc1 [SB-340867],0,0,0,0,19,0,0,1,0,0,8,18,0,46,0,0,0,0,0,0
Cc1nccc(-c2c(-c3ccc(F)cc3)ncn2CCCN2CCOCC2)n1.Cl [SB-282975],0,21,14,25,2,7,10,26,0,0,17,21,26,0,6,29,14,27,15,27
COc1ccc(CSc2nnc(-c3ccc4nccn4c3)o2)cc1C(F)(F)F,0,13,30,0,5,1,3,16,0,34,4,0,11,4,23,15,32,17,5,0
CCn1c(-c2c(N)noc2C)nc2cnccc21 [SB-737856],6,7,32,1,11,0,0,0,0,16,11,2,20,23,0,11,0,7,0,0
Nc1cccc(-c2ccc3c(N)n[nH]c3c2)n1 [GSK2192730],0,8,10,0,0,8,0,0,10,23,12,0,10,0,0,82,34,86,18,0
